Reference: PubChem BioAssay (NCI)
This is part of a sample that, as a whole, favours compounds with a hit. Of some 83,000 tested, about 20% had one in any assay.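 Negative percent growth values reflect cell death: -40 means 40% of the cells present at the start died, and -100 means all died.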 Calls of active or inactive are those of the source. The calls were made as follows: active = growth percent below 10; inactive = the rest.

test system: NCI-H322M lung; test: NCI-60 one-dose screen, 48 h (100 = growth as untreated, 0 = no growth, -100 = all killed); conditions: 10 µM unless noted

Compound	growth
CC(=O)Nc1ccc(-c2nc3cc(-c4ccc(O)cc4)ccc3n2C)cc1	65.4% (inactive)
Clc1cccc(Cl)c1/C=C/c1cc(/C=C/c2ccc(Br)cc2)c2ccccc2n1	89.7% (inactive)
COc1cc(OC)cc(-c2cc3ccc(N(C)C)cc3c(=O)[nH]2)c1	52.9% (inactive)
CNC(=O)c1cc(Oc2ccc3nc(NC(=O)Nc4cccc(OC(F)(F)F)c4)sc3c2)ccn1	47.8% (inactive)
N#Cc1c(-c2ccc(Br)cc2)nc2n[nH]c(-c3ccc(Br)cc3)c2c1-c1ccc(F)cc1	90.6% (inactive)
CCN1CCN(Cc2ccc(C(=O)Nc3cccc(C#Cc4cccc5[nH]nc(N)c45)c3)cc2C(F)(F)F)CC1	-95.2% (active)
O=c1[nH]n(C(=S)N/N=C/c2ccccc2Cl)c(=O)c2ccccc12	5.29% (active)
CC1(C)CC[C@]2(C(=O)Nc3ccccc3)CC[C@]3(C)C(=CCC4[C@@]5(C)C[C@@H](O)[C@H](O)[C@@](C)(CO)C5CC[C@]43C)C2C1 (stereo partly specified)	89.7% (inactive)
Nc1nnc(-c2c[nH]c3ncc(Br)cc23)c(-c2c[nH]c3ccc(F)cc23)n1	50.5% (inactive)
COc1ccc(C(=O)/C=C/c2ccccc2Br)cc1S(N)(=O)=O	20.6% (inactive)
CSc1ccccc1NC(=O)c1ccc2nn(/C(C#N)=C/c3ccccn3)nc2c1	25.3% (inactive)
O=C(N=Nc1c(O)[nH]c2ccc(Cl)cc12)c1ccc2nc(-c3ccccc3)[nH]c2c1	15.8% (inactive)
CC(=O)Oc1ccccc1C(=O)[Se]C(=NC1CCCCC1)NC1CCCCC1	-82.7% (active)
CSc1ccc(NC(=O)c2ccc3nnn(/C(C#N)=C/c4ccccn4)c3c2)cc1	3.57% (active)
COc1ccc(C(=O)/C=C/c2cccnc2)cc1S(N)(=O)=O	52% (inactive)
Cc1ccc([C@H]2C(C(=O)c3ccc(Cl)cc3)C3(N[C@@H]2c2ccccc2)C(=O)Nc2ccccc23)cc1 (stereo partly specified)	55.4% (inactive)
CN(C)CCCNC(=O)c1cc(NC(=O)c2cc(NC(=O)c3ccc(C#Cc4ccccc4)cc3)cn2C)cn1C	38.9% (inactive)
COc1ccc(C(=O)/C=C/c2cccc3ccccc23)cc1S(N)(=O)=O	14.8% (inactive)
COc1ccc(NC(=O)c2sc3nc(C(C)C)ccc3c2N)cc1	69.5% (inactive)
COc1ccc([C@H](C)Nc2nc(Cl)nc3ccccc23)cc1	86% (inactive)
COc1cc2oc(-c3cccc(NC(=O)[C@H](Cc4ccccc4)NC(=O)OC(C)(C)C)c3)cc(=O)c2c(OC)c1OC	46.1% (inactive)
Cc1ccc(C(=O)CSc2nc3ccc(F)cc3c(=O)n2-c2ccc(Cl)cc2)cc1	64.8% (inactive)
CC(C)Sc1nc(NCCc2c[nH]c3ccccc23)c(C#N)c(-c2ccc(F)cc2)n1	85.2% (inactive)
OCNc1ccc(-n2cnc3cc(-c4ccc(O)cc4)ccc32)cc1C(F)(F)F	46.3% (inactive)
Cc1cc2nc3c4ccccc4n(CCNCCN(C)C)c3nc2cc1C	36.3% (inactive)
COc1ccc2c(c1)C(=N/N=C(\C)c1ccc(OC)c(S(N)(=O)=O)c1)C(=O)N2	94% (inactive)
